Screening results as filed in PubChem BioAssay.
Rows were chosen to be rich in hits. Some 2.1% of all compounds tested hit in one or more screens of this group.
BaF3 parental: parental Ba/F3 cell viability inhibition, counter-screen for JAK2V617F inhibitor project, murine pro-B, CellTiter-Glo luminescence | CellTiter-Glo ATP luminescence | inhibition, % at 5.6 µM | actives 1.1% (n = 220,000) | AID 1486, 2009;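 active means inhibition above a per-campaign cutoff, the mean inhibition of all tested compounds plus 3 SD, cut at about 27% in these data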;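 further: 0% = DMSO wells and 100% = JAK Inhibitor I control wells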
aSyn 5UTR inh: MLPCN primary screen, SNCA 5' untranslated region; alpha-synuclein 5'UTR reporter, inhibitor activity; inhibition, % (tested at 7.5 µM); actives 0.82% (n = 300,000); AID 1813, 2009; in the data active means inhibition above about 60%;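 further: H4 neuroglioblastoma cells stably carrying SNCA 5'UTR luciferase fusion; 0% = DMSO wells and 100% = positive control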
Ba/F3 V617F tox: reduced viability of JAK2V617F-dependent Ba/F3 cells, primary screen, JAK2V617F inhibitor project, cell-based, Ba/F3 EpoR-JAK2V617F, luminescence. inhibition, % at 5.6 µM. ATP luminescence. actives 1.1% (n = 220,000);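 active means inhibition above the campaign mean plus 3 SD over all tested compounds, cut at about 24% in these data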;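 further: cytokine-independent growth of Ba/F3 cells driven by EpoR plus mutant JAK2; 0% = DMSO-treated cells and 100% = JAK inhibitor I control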
APP 5UTR inh: inhibitors of APP translation via 5'UTR reporter, primary screen, APP 5'UTR luciferase, SH-SY5Y cells. SH-SY5Y APP 5'UTR-luciferase reporter, luminescence. inhibition, % at 2 µM. actives 0.82% (n = 190,000);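 active means inhibition above a set limit, derived from the sample mean plus 3 SD, cut at about 45% in these data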
KLF5 inhibitor: KLF5 expression inhibitors, primary screen, DLD-1 cells, luminescence; actives 0.23% (n = 290,000); inhibition, % at 5 µM; AID 1700, 2009; DLD-1 KLF5 promoter-luciferase reporter;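 active means inhibition above a per-plate limit of that plate's mean compound inhibition plus 3 SD, cut at about 60% in these data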;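 further: 0% = DMSO wells and 100% = LY294002 at 200 µM; higher means less KLF5 promoter-driven luciferase light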
IEC-6 tox: cytotoxicity in IEC-6 intestinal epithelial cells, primary screen, cytotoxicity control for KLF5 inhibitor project, cell-based, luminescence; actives 0.78% (n = 290,000); inhibition, % at 5 µM; IEC-6 cytotoxicity, luminescence viability; in the data active means inhibition above about 22%;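 further: 0% = plate median of test compound wells and 100% = cytotoxic reference compound wells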
* = called active by the depositor.

How did Cc1ccc(NC2=C(N3CCCCC3)C(=O)c3ccccc3C2=O)cc1 do in these assays?
BaF3 parental: 98*; aSyn 5UTR inh: -45; Ba/F3 V617F tox: 96*; APP 5UTR inh: -25; KLF5 inhibitor: 17; IEC-6 tox: -1

What do the screens show for `OCC[C@@H]1C[C@@H](O)[C@H](O)[C@@]2(CCCc3ccccc3O2)O1`?
aSyn 5UTR inh: -3; KLF5 inhibitor: -9; IEC-6 tox: 2

How did Cn1c(=O)n(C)c2cc(S(=O)(=O)N3CCOCC3)ccc21 do in these assays?
BaF3 parental: 3; aSyn 5UTR inh: 22; Ba/F3 V617F tox: 2; APP 5UTR inh: -11; KLF5 inhibitor: -1; IEC-6 tox: 2

Results for S=C(Nc1ccc(Cl)cc1)N1CCN(C2CCCCC2)CC1 ?
BaF3 parental: 36*; aSyn 5UTR inh: -11; Ba/F3 V617F tox: 23; APP 5UTR inh: -10; KLF5 inhibitor: -3; IEC-6 tox: -4

How did CCOc1cccc(-c2c(C(=O)N/N=C(\C)c3ccccn3)nnn2-c2nonc2N)c1 do in these assays?
aSyn 5UTR inh: 90*; KLF5 inhibitor: 58; IEC-6 tox: 52*

How did COc1ccc(C2=C(C=O)Cc3ccccc3O2)cc1 do in these assays?
aSyn 5UTR inh: 98*

What do the screens show for `COc1ccc(N(CC(=O)NCC2CCCO2)S(=O)(=O)c2ccccc2)cc1OC` (configuration not stated)?
aSyn 5UTR inh: 1; KLF5 inhibitor: 17; IEC-6 tox: 6

How did COc1ccccc1NC(=O)COC(=O)c1ccccc1OCC(=O)Nc1ccc(SC(F)F)cc1 do in these assays?
BaF3 parental: 6; aSyn 5UTR inh: -13; Ba/F3 V617F tox: -3; APP 5UTR inh: -18; KLF5 inhibitor: -11; IEC-6 tox: -3

Results for CCn1c(SCc2nc(-c3ccccc3)no2)nnc1-c1ccco1 ?
BaF3 parental: 5; aSyn 5UTR inh: -32; Ba/F3 V617F tox: -2; APP 5UTR inh: 3; KLF5 inhibitor: 7; IEC-6 tox: -3

What do the screens show for `N/C(=N\OC(=O)c1ccccc1Cl)c1ccccn1`?
BaF3 parental: 15; aSyn 5UTR inh: 84*; Ba/F3 V617F tox: 11; APP 5UTR inh: -123; KLF5 inhibitor: -23; IEC-6 tox: 11

How did COc1ccc(CN2CCN(c3ncnc4scc(-c5ccc(F)cc5)c34)CC2)cc1 do in these assays?
aSyn 5UTR inh: -5; KLF5 inhibitor: -26; IEC-6 tox: 7

What do the screens show for `Cc1cc(C)c2nc(-c3cccc(Cl)c3)c(C)c(C(=O)N3CCOCC3)c2c1`?
aSyn 5UTR inh: 14; KLF5 inhibitor: 5; IEC-6 tox: 0

Results for Cn1c(-c2ccccc2)c(C(=O)CCl)c2ccccc21 ?
BaF3 parental: 5; aSyn 5UTR inh: 28; Ba/F3 V617F tox: 1; APP 5UTR inh: -12; KLF5 inhibitor: -23; IEC-6 tox: 3

What do the screens show for `CCn1c(CNS(=O)(=O)c2ccc(Br)cc2)n[nH]c1=S`?
aSyn 5UTR inh: -10; KLF5 inhibitor: -34; IEC-6 tox: -3

How did Cc1cc(C(=O)N/N=C/c2ccc(C)s2)n[nH]1 do in these assays?
aSyn 5UTR inh: -97; KLF5 inhibitor: -67; IEC-6 tox: 5

How did C=CCN(C(=O)Nc1ccc(Cl)cc1)C1CC(=O)N(c2ccc(OC)cc2)C1=O (configuration not stated) do in these assays?
BaF3 parental: 2; aSyn 5UTR inh: 10; Ba/F3 V617F tox: -6; APP 5UTR inh: 47*; KLF5 inhibitor: -18; IEC-6 tox: 1

What do the screens show for `COc1ccc(Br)cc1CNC(=O)C1CCN(C(=O)N(C)C)CC1`?
BaF3 parental: 4; aSyn 5UTR inh: 78*; Ba/F3 V617F tox: -2; APP 5UTR inh: -6; KLF5 inhibitor: -1; IEC-6 tox: 3

How did CC1=CCC2COC(c3ccc[n+](Cc4ccccc4)c3)C1C2 (configuration not stated) do in these assays?
BaF3 parental: 67*; aSyn 5UTR inh: -17; Ba/F3 V617F tox: 46*; APP 5UTR inh: -16; KLF5 inhibitor: 6; IEC-6 tox: -2

What do the screens show for `Cn1c(O)c(N=NC(=S)Nc2ccccc2F)c2cc(S(=O)(=O)N3CCOCC3)ccc21`?
BaF3 parental: 6; aSyn 5UTR inh: 95*; Ba/F3 V617F tox: 0; APP 5UTR inh: 46*; KLF5 inhibitor: -6; IEC-6 tox: -8

What do the screens show for `O=c1c2ccccc2nc(/C=C/c2ccc([N+](=O)[O-])o2)n1CCCO`?
BaF3 parental: 102*; aSyn 5UTR inh: -6; Ba/F3 V617F tox: 101*; APP 5UTR inh: 23; KLF5 inhibitor: 18; IEC-6 tox: 7

What do the screens show for `COc1ccc(OCC(=O)NC2CCCN(Cc3ccc(Cl)cc3)C2)cc1` (configuration not stated)?
aSyn 5UTR inh: -8; KLF5 inhibitor: -10; IEC-6 tox: 0

How did CCOc1ccccc1C1C2=C(COC2=O)Nc2cc3c(cc21)OCO3 (configuration not stated) do in these assays?
BaF3 parental: 74*; aSyn 5UTR inh: 117*; Ba/F3 V617F tox: 83*; APP 5UTR inh: 96*; KLF5 inhibitor: 63*; IEC-6 tox: 91*

What do the screens show for `Cc1ccc(Nc2n[nH]c(C)c2[N+](=O)[O-])cc1`?
BaF3 parental: 6; aSyn 5UTR inh: -221; Ba/F3 V617F tox: 0; APP 5UTR inh: -54; KLF5 inhibitor: -146; IEC-6 tox: -4

Results for COc1ccc(CCCC(=O)N/N=C/c2cccc(OC)c2O)cc1C ?
BaF3 parental: 6; aSyn 5UTR inh: 74*; Ba/F3 V617F tox: -2; APP 5UTR inh: 12; KLF5 inhibitor: -18; IEC-6 tox: 3

What do the screens show for `Cc1ccc(S(=O)(=O)N(CC(=O)Nc2ccc(C)cc2C)C(=O)N2CCN(C)CC2)cc1`?
aSyn 5UTR inh: 0

How did COc1ccc(Nc2c3c(nc4ccccc24)CCC3)cc1 do in these assays?
aSyn 5UTR inh: 35; KLF5 inhibitor: 0; IEC-6 tox: 12

Results for CCc1ccc2oc(=O)cc(CN3CCCCC3)c2c1 ?
aSyn 5UTR inh: 35; KLF5 inhibitor: -13; IEC-6 tox: 5

What do the screens show for `CCOC(=O)N/N=C/c1cn(Cc2ccc(Cl)cc2)c2ccccc12`?
BaF3 parental: 9; aSyn 5UTR inh: 70*; Ba/F3 V617F tox: 3; APP 5UTR inh: 21; KLF5 inhibitor: -17; IEC-6 tox: -4
